The text below walks through data of PubChem BioAssay (NCI).

This is part of a sample that, as a whole, favours compounds with a hit. Of some 83,000 tested, about 20% had one in any assay.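 Single-dose data. Exposure time 48 hours. Values below 10 considered active.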 Unmarked numbers belong to inactive results. The source made the active and inactive calls.

This assay has as its system MDA-MB-468 breast. Briefly: NCI-60 one-dose screen, 48 h (100 = growth as untreated, 0 = no growth, -100 = all killed). The settings on record: 10 µM unless noted.
Regarding `NC(=N\N=C/c1ccc(Cl)cc1Cl)/C(N)=N\N=C/c1ccc(Cl)cc1Cl`, the growth is 62.8%.
As to `C=C(C)[C@@H]1CC[C@]2(C)[C@H](CC(=O)N[C@H]3[C@@H]4C[C@](C)(C(=O)OC)CC[C@]4(C)CC[C@]32C)[C@@]1(C)CCC#N`, the growth was 83.3%.
Consider `CC(C)N(CCOC(=O)Nc1ccccc1Cl)C(C)C`, for which the growth was 104%.
For `Cn1ccnc1C(=O)/C=C/c1ccc(C(=O)Nc2nc3ccccc3[nH]2)cc1`, the growth was -3.55% (active).
Take `O=C(Nc1ccc(Cl)cc1F)c1cc(I)ccc1O`: the growth is 41.4%.
As to `CC(=NCc1ccccc1)c1ccc(O)cc1O`, the growth was 118%.
In the case of `CCOc1c(C#N)nnc2c(C#N)c(NC(=O)c3ccccc3)nn12`, the growth was 103%.
Next, `O=C(Nc1ccc(-n2cc(-c3ccncc3)c(-c3ccc(Cl)c(O)c3)n2)cc1)c1ccc(Cl)c(C(F)(F)F)c1`: -12% (active); `Cn1cc(C2=C(c3coc4cc(Br)ccc34)C(=O)NC2=O)c2ccccc21`: 5.23% (active).
The value for `CN1C(=O)/C(=C/c2ccc(C(=O)Nc3ncc(Cc4ccc(F)cc4)s3)cc2)SC1=S` was 25.2%; that for `COc1ccc(-n2c(C(O)c3ccccc3)n[nH]c2=S)cc1` (stereo not given) was 98.6%.
As for `O=[N+]([O-])c1cccc(N=Nc2ccc(O)cc2O)c1`, the growth is 69.6%.
As to `COc1cc2ncnc(Nc3cccc(Cl)c3F)c2cc1OC(=O)N1CCN(C)C[C@H]1C`, the growth is -10.7% (active).
As for `COc1nc2ccccc2s1`, the growth was 113%.
Regarding `NC(=O)c1cccc(-n2ccc3cc(NC(=O)c4ccc(N5CCOCC5)c(C(F)(F)F)c4)ccc32)n1`, the growth is 75.7%.
